# MEX-5 binding: MEX-5 zinc finger RNA-binding disruptors – biochemical, C. elegans, fluorescence polarization, MLPCN library, primary screen; activity score (negative = inhibition of binding), % at 10 µM; AID 1832, 2009; MEX-5/FITC-TCR2 RNA binding; stronger effect = lower value; hit rate 0.38% among 300,000;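 active = inhibition past about -25% in most replicates, and total fluorescence under double the plate's negative control median, limit read from the data; inconclusive = replicates evenly split on the limit, or fluorescence at least double controls; inactive = too little inhibition in most replicates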;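 note: 0% = DMSO and -100% = 5 µM competing unlabeled TCR2 RNA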
# eLon inh: inhibitors of E. coli Lon protease, primary screen, biochemical, fluorescence polarization; P0A9M0; purified E. coli Lon protease; inhibition, % at 7.94 µM; hit rate 0.42% among 360,000; AID 602123, 2011; in the data active = inhibition above about 13%, passing the limit was not always enough;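 note: 0% = enzyme with probe and DMSO and 100% = no enzyme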
# GLD-1 RNA inh: GLD-1/TGE RNA complex disruptors, primary screen, biochemical, fluorescence polarization | purified GLD-1 + fluorescein TGE RNA | AID 2280, 2010 | Female germline-specific tumor suppressor gld-1 (Caenorhabditis elegans), Q17339 | inhibition, % at 5.96 µM | hit rate 0.44% among 320,000;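 active = percent inhibition above a per-plate cutoff, the plate mean of test compounds plus 3 SD, cut at about 30% in these data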;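 note: 0% = DMSO wells with GLD-1 and probe and 100% = wells lacking GLD-1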
# MCL1 BIM primary: inhibitors of MCL1 binding to BIM-BH3, primary screen, biochemical, fluorescence polarization. GST-MCL1 / FITC-Bim-BH3 fluorescence polarization. AID 2057, 2009. hit rate 0.68% among 320,000. inhibition, % at 10.9 µM. Induced myeloid leukemia cell differentiation protein Mcl-1 (Homo sapiens), Q07820;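 active = inhibition above the mean inhibition of all tested compounds plus 3 SD, set per campaign, cut at about 40% in these data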;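 note: 0% = DMSO wells and 100% = unlabeled Bim-BH3 peptide control; higher means more loss of mP so more displacement of Bim peptide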
# BCLXL inh: inhibitors of human Bcl-xL, primary screen, biochemical, fluorescence polarization, HTS | Bcl-2-like protein 1 (Homo sapiens), Q07817 | GST-Bcl-xL / FITC-Bim BH3 peptide fluorescence polarization | inhibition, % at 10.9 µM | hit rate 0.7% among 320,000 | AID 2129, 2009;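 active = inhibition above the mean of all tested compounds plus 3 SD, cutoff set per campaign, cut at about 30% in these data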;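 note: 0% = DMSO wells and 100% = unlabeled Bim-BH3 peptide competitor; inhibitors lower millipolarization by displacing the labeled peptide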
# * marks the source's active call; other numbers are inactive results; i = inactive; ? = inconclusive; · = no result given. The list is not random: actives were taken first. Their share in the collection is about 1.4%.
SMILES,MEX-5 binding,eLon inh,GLD-1 RNA inh,MCL1 BIM primary,BCLXL inh
CCCNC(=O)C1(C)CCCN(C/C=C/c2ccccc2)C1 (stereo unspecified),·,-19,·,·,·
Cc1cc2c(cc1C)NC(=O)C(C)CN2 (stereo unspecified),·,-23,·,·,·
COc1ccc(CNC(=O)C2CCN(S(=O)(=O)c3ccc(N4CCCC4=O)cc3)CC2)cc1,·,3,·,·,·
CC1=C/C(=C\c2ccc(Br)o2)C(=O)O1,-4,-3,3,7,2
O=C1c2ccccc2C(c2nnnn2-c2ccc3c(c2)OCCO3)N1Cc1ccc2c(c1)OCO2 (stereo unspecified),·,-7,·,·,·
O=C1OC(/C(=C\Nc2cc(Cl)ccc2O)[N+](=O)[O-])c2ccccc21 (stereo unspecified),-26*,-2,9,-4,1
CCOc1ccc(Cc2c(C)[nH]c3ccc(C(=O)O)cc3c2=S)cc1,-5,3,21,31,31*
C[C@H](CO)N1C[C@H](C)[C@@H](CN(C)Cc2ccc3c(c2)OCO3)Oc2cc(Br)ccc2S1(=O)=O,·,7,·,·,·
CC(C)CNC(=O)C1(C)CCCN1C(=O)c1ccc2c(c1)CCO2 (stereo unspecified),·,0,·,·,·
CCCn1nc(C(=O)Nc2cc(OCC)c(N3CCOCC3)cc2OCC)c2ccccc2c1=O,·,6,·,·,·
Cc1nnc(NC(=O)CSc2nnc(Cc3cccn3C)n2-c2cccc(C)c2C)s1,0,·,-4,-2,104*
O=C(C1CCC(CNS(=O)(=O)c2ccccc2)CC1)N1CCCCC1 (stereo unspecified),0,-6,-4,-3,-5
Oc1ccc(-c2cn3ccccc3n2)cc1,-3,-1,-1,-3,-2
CCCCC1=CC2=CC(=O)C(C)(OC(=O)CC)C(=O)C2=CN1c1cccc(C#N)c1 (stereo unspecified),-6,-17,40*,32,31*
Cc1nc(S/C(=C\c2ccc(-c3ccc(C(=O)O)c(Cl)c3)o2)C(=O)O)n[nH]1,-91*,-33,·,·,·
Cn1cc(/C=C2\SC(=S)N(NC(=O)c3ccccc3Cl)C2=O)c2ccccc21,·,i,-171,17,35*
CN(C)CCCn1c(=O)n(CCc2ccccc2)c(=O)c2c3c(sc21)CCCCC3,0,-4,21,38,56*
COCCCN1C(=O)C(CC(=O)NCCCN(C)C)CC(C(=O)N(C(C)C)C(C)C)=C1C (stereo unspecified),·,-2,·,·,·
COC(=O)c1ccc(/C=N\N2CCN(Cc3ccc(C)cc3)CC2)cc1,1,142*,1,4,2
C[C@H](CO)N1C[C@H](C)[C@@H](CN(C)S(=O)(=O)c2ccc(Cl)cc2)Oc2ccc(NS(=O)(=O)c3ccccc3)cc2CC1=O,·,19*,3,·,·
Nc1ccc(Oc2ccccc2F)nc1,1,-19,32*,8,14
O=C(NNC(=O)c1cnccn1)c1cccc([N+](=O)[O-])c1,-61*,-5,-2,4,4
CC(OC(=O)c1cc2ccccc2cc1O)C(=O)Nc1ccc(S(N)(=O)=O)cc1 (stereo unspecified),-3,-9,4,-4,-3
Cc1nc2cc(N)ccc2n1C1CCCCC1,-39*,-3,1,4,0
O=C(NNC(=O)c1cc(Cl)ccc1O)c1cccc(S(=O)(=O)N2CCOCC2)c1,-27*,10,3,12,9
SMILES,MEX-5 binding,eLon inh,GLD-1 RNA inh,MCL1 BIM primary,BCLXL inh
COc1ccc(C(C(=O)NC2CCCC2)N(C(=O)c2ccoc2C)c2cc(C)cc(C)c2)cc1 (stereo unspecified),2,-4,2,7,52*
CCOC(=O)[C@]12CCCC=C1N(Cc1cccc3ccccc13)C(=O)[C@H](CC(=O)NCCc1ccccc1OC)C2,·,-6,·,·,·
COc1ccc(NC(=O)c2cc(S(=O)(=O)N3CCCCC3)ccc2N2CCCCC2)cn1,0,0,5,-1,6
CCc1c(C)nc(SCC(N)=O)c(C#N)c1C,1,-1,0,4,2
Cc1ccc(C2NC(=O)c3c(sc4c3CCN(C)C4)N2)o1 (stereo unspecified),-10,-4,5,37,40*
CC(=O)[C@H]1[C@@H]2C(=O)N(c3cccc(Cl)c3)C(=O)[C@@H]2[C@H]2c3ccccc3C=CN21,-18,-18,34*,51*,61*
CSCC(=O)N1CCCC(N2CCN(c3ccc(F)cc3)CC2)C1 (stereo unspecified),0,-6,5,8,5
Cc1ccc(-n2c(SC3CCOC3=O)nc3ccccc3c2=O)cc1 (stereo unspecified),1,·,4,9,31*
CC(C)N1CCc2c(sc(N)c2C#N)C1,?,-64,-75,43*,47*
NS(=O)(=O)c1ccc(CCNC(=O)CSc2nc3c(sc(=S)n3-c3ccccc3)c(=O)[nH]2)cc1,·,16,·,·,·
CC(=O)N(Cc1ccccc1)c1ncc2c(n1)c(=O)c(C#N)c1ccccn12,-8,-5,18,45*,34*
C[C@H](NC(=O)[C@@H]1CCCN1C(=O)[C@@H]1CCCN1C(=O)c1cccs1)c1ccccc1,·,-1,·,·,·
Fc1cccc(CSc2nc3ccncc3[nH]2)c1,0,3,8,1,-2
O=C(COC(=O)/C=C/c1cccc(Cl)c1)Nc1c(F)cccc1F,·,-7,3,·,·
Cc1ccc(C)c(C(O)c2ncc(-c3ccccc3Cl)[nH]2)c1 (stereo unspecified),·,-7,·,·,·
CC(OC(=O)c1c2c(nc3ccccc13)/C(=C\c1ccc3c(c1)OCO3)CCC2)C(=O)Nc1ccc(S(N)(=O)=O)cc1 (stereo unspecified),·,77*,·,·,·
NS(=O)(=O)c1ccc(NC(=O)COC(=O)c2cn(-c3ccccc3)nc2-c2ccc(F)cc2)cc1,-30*,-1,9,-5,2
CC(=O)NN1C(=O)/C(=C\c2ccc(O)cc2)SC1=S,?,-151,-81,-14,-13
Cc1ccc(S(=O)(=O)N2CC=C(c3c(C)n(C)c4ccccc34)CC2)cc1,0,2,14,28,17
O=Cc1sc([O-])nc1-[n+]1ccc2ccccc2c1,-6,·,22,41*,47*
CC(=O)c1sc(Nc2ccc(Oc3ccccc3)cc2)nc1C,·,-2,·,·,·
Cc1ccc(C(=O)CSc2nc3c([nH]2)c(=O)n(C)c(=O)n3C)cc1,-30*,-8,3,18,10
O=C(CSc1ccc(-c2ccco2)nn1)Nc1ccccc1,1,0,5,7,9
COc1cc(NC(=O)Cn2ncc3c2-c2ccccc2OC3)cc(OC)c1OC,2,-6,7,33,172*
Cc1ccc(-c2cc(-c3ccc(C)o3)nc(N)c2C#N)cc1,-2,-16,39*,45*,32*
